Laboratory results: PubChem BioAssay (NCATS)
“And” between values parts separate entries of the source, which are not always exact repeats. Identical values can stand only once. Results filed as inconclusive are left out. The source made the active and inactive calls. Calls come from the whole dose curve; as a rule, active = well fitted inhibition curve with a large enough effect; inconclusive = small, poorly fitted or top-dose-only effect; inactive = flat fitted curve, though single readings scatter.

Legend:
[1] = tested on: KB-3-1; assay: Cytotoxic Profiling of Annotated Libraries Using Quantitative High-Throughput Screening (AID 1296008); details: Five cell lines viability, CellTiter-Glo ATP luminescence, 48-72 h; max response: hits give low values
In short: (§1)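 Cytotoxicity was measured as CellTiter-Glo ATP luminescence, read after 10 min at room temperature. Compound treatment of the cells lasted 48 or 72 hr at 37 degrees Celsius in a qHTS format.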

[2] = tested on: NIH3T3; assay: as above; details: Five cell lines viability, CellTiter-Glo ATP luminescence, 48-72 h; max response: hits give low values
In short: as §1

[3] = tested on: MCC-13; assay: qHTS assay to identify novel small-molecules to repurpose for Merkel cell carcinoma treatment (AID 1296009); details: MCC and control cell lines, CellTiter-Glo viability, 72 h; series mostly up to 46 µM
In short: (§2)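 After compound transfer in DMSO, plates were kept 72 hr at 37 degree celsius. Luminescent ATP signal from CellTiter-Glo served as viability measure, normalized against DMSO and no-cell controls.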

[4] = tested on: MCC-26; assay: as above; details: MCC and control cell lines, CellTiter-Glo viability, 72 h; series mostly up to 46 µM
In short: as §2

[5] = tested on: MKL-1; assay: as above; details: MCC and control cell lines, CellTiter-Glo viability, 72 h; series mostly up to 46 µM
In short: as §2

[6] = tested on: MKL-2; assay: as above; details: MCC and control cell lines, CellTiter-Glo viability, 72 h; series mostly up to 46 µM
In short: as §2

[7] = tested on: HACAT; assay: as above; details: MCC and control cell lines, CellTiter-Glo viability, 72 h; at 44.8 µM (top of the series) unless noted
In short: as §2

[8] = tested on: NIH3T3; assay: as above; details: MCC and control cell lines, CellTiter-Glo viability, 72 h; at 44.8 µM (top of the series) unless noted
In short: as §2

[9] = tested on: HEK293T; assay: as above; details: MCC and control cell lines, CellTiter-Glo viability, 72 h; at 44.8 µM (top of the series)
In short: as §2
% is set by controls: 0 for no effect and ±100 for the full control effect; potency is the fitted concentration of half-maximal effect.
Note: nearly all actives have a fitted effect of over 60% in size.

c1ccc2nc(N3CCNCC3)ccc2c1
inactive: max response [1] -16.3% | max response [2] 0.319% | Potency [3] | Potency [4] | Potency [5] | Potency [6]

Cc1cccc(Cc2cnc[nH]2)c1C
inactive: max response [1] -11.3% | max response [2] -2.68% | Potency [3] | Potency [4] | Potency [5] | Potency [6]

C#C[C@]1(O)C=C[C@H]2[C@@H]3CCC4=CC(=O)CC[C@@H]4[C@H]3CC[C@@]21CC
inactive: max response [1] -9.68% | outcome [7] | Potency [3] | Potency [4] | Potency [5] | Potency [6]

C[C@H](CN1CCOCC1)C(C(=O)N1CCCC1)(c1ccccc1)c1ccccc1
inactive: max response [1] 1.9% | max response [2] -7.32% | Potency [3] | Potency [4] | Potency [5] | Potency [6]

N#Cc1nn(-c2c(Cl)cc(C(F)(F)F)cc2Cl)c(N)c1S(=O)C(F)(F)F (stereo unspecified)
active: Potency [6] 23.7 µM
inactive: max response [1] -1.94% | Potency [3] | Potency [4]

CN(C)C(=S)SSC(=S)N(C)C
inactive: max response [1] -0.0008%
active: Potency [2] 0.422 µM | Potency [4] 0.299 µM | Potency [5] 0.596 µM | Potency [6] 0.596 µM

CCC(=O)OC1(c2ccccc2)CCN(C)CC1
inactive: max response [1] 2.4% | max response [2] -0.056% | Potency [3] | Potency [4] | Potency [5] | Potency [6]

CC(=O)OC1(c2ccccc2)CCN(CCc2ccccc2)CC1
inactive: max response [1] -24% | max response [2] -21.5% | Potency [5]

CCCOC(=O)Cc1ccc(OCC(=O)N(CC)CC)c(OC)c1
inactive: max response [1] -8.87% | max response [2] -20.5% | Potency [3] | Potency [4] | Potency [5] | Potency [6]

CNC(C)Cc1ccc2c(c1)OCO2 (stereo unspecified)
inactive: max response [1] -21.8% | max response [2] 0.465% | Potency [3] | Potency [6]

COCC(=O)N(c1c(C)cccc1C)C(C)C(=O)OC (stereo unspecified)
inactive: max response [1] -13.6% | outcome [2] | Potency [3] | Potency [4] | Potency [5] | Potency [6] | outcome [8]

COc1cc(C[C@@H](C)N)c(OC)cc1C
inactive: max response [1] -10.2% | max response [2] -23.9% | Potency [3] | Potency [4] | Potency [5] | Potency [6]

O=C(O)CCCCCCNC1c2ccccc2CCc2ccccc21
inactive: max response [1] 7.47% | max response [2] 1.62% | Potency [3] | Potency [4] | Potency [5] | Potency [6]

O=C1NCN(c2ccccc2)C12CCN(CCCOc1ccc(F)cc1)CC2
inactive: max response [1] 25% | Potency [3] | Potency [5] | Potency [6]

CN(C)CCc1c[nH]c2ccccc12
inactive: max response [1] -5.51% | max response [2] 2.6% | Potency [3] | Potency [4] | Potency [5] | Potency [6]

Oc1ccc2[nH]cc(CCCCN3CC=C(c4ccccc4)CC3)c2c1
active: Potency [5] 8.41 µM | Potency [6] 5.96 µM
inactive: max response [1] 7.3% | outcome [7] | Potency [3] | Potency [4]

CCCN(CCC)CCc1c[nH]c2ccccc12
inactive: max response [1] -20.7% | max response [2] 3.34% | Potency [3] | Potency [4] | Potency [5] | Potency [6]

CCCCCCCCC(=O)NCc1ccc(O)c(OC)c1
inactive: max response [1] -3.93% | max response [2] -70.4% | Potency [3] | Potency [4] | Potency [5] | Potency [6]

CC(CC(C(N)=O)(c1ccccc1)c1ccccc1)N(C)C (stereo unspecified)
inactive: outcome [2] | outcome [9] | Potency [3] | Potency [4] | Potency [5] | Potency [6] | outcome [8]

CN1CCC(N(Cc2ccccc2)c2ccccc2)CC1
inactive: max response [2] -20.5% | outcome [7] | Potency [3] | Potency [4] | Potency [5]

COc1cc(CC(C)N)c(OC)cc1Br (stereo unspecified)
active: Potency [6] 3.18 µM
inactive: max response [1] -7.67% and -13.5%

C[C@]12CC[C@H]3[C@@H](CCC4=CC(=O)CC[C@@]43C)[C@@H]1CC[C@@H]2C(=O)O
inactive: max response [2] 3.4% | outcome [7] | Potency [3] | Potency [4] | Potency [5] | Potency [6]

CCOC(=O)C1(c2ccccc2)CCN(CCc2ccc(N)cc2)CC1
inactive: max response [2] 2.24% | Potency [3] | Potency [4] | Potency [5] | Potency [6]

CC(C(O)c1ccccc1)N(C)C/C=C/c1ccccc1 (stereo unspecified)
inactive: max response [2] 2.21% | outcome [7] | Potency [3] | Potency [4] | Potency [5] | Potency [6]

COc1ccc2c3c1O[C@H]1[C@@H](O)C=C[C@H]4[C@@H](C2)N(C)CC[C@@]341
active: Potency [3] 23.8 µM | Potency [5] 10.7 µM | Potency [6] 2.12 µM
inactive: max response [1] -15%

CCc1ccc(C2CCNCC2)cc1
inactive: max response [2] 1.66% | outcome [7] | Potency [3] | Potency [4] | Potency [5] | Potency [6]

CN1C(=O)CN=C(c2ccccc2)c2cc(Cl)ccc21
inactive: max response [1] -19.7% | Potency [4] | Potency [5] | Potency [6]

C1CN2CCC1CC2
inactive: outcome [2] | outcome [7] | Potency [3] | Potency [4] | Potency [5] | Potency [6] | outcome [8]
